{"source": "PubChem BioAssay AID1159580", "about": "(chemical genetic matrix, 2015)", "test": "chemical genetic growth profiling, strain panel (AID 1159580);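 also: tested at 20 µM; growth read once vehicle control cultures reached saturation at 30 °C; 1 = growth at the plate median or of vehicle wells; lower values mean less growth of the strain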", "conditions": "growth OD", "note": "Out of some 5,500 compounds screened, about 2,000 (36%) were called active. Inconclusive results (about 18%) are left out. The list shows a part of the results. Values without a mark were called inactive. Rule as the data show it: active = normalized growth mostly below about 0.91 (no sharp cut-off); inconclusive = no clear call, values can overlap the other calls; inactive = mostly above about 0.92.", "data": [{"compound": "CC(C)=CCc1c(O)cc2occ(-c3ccc4c(c3)OCO4)c(=O)c2c1O", "values": [{"measurement": "normalized growth", "setting": "S. cerevisiae deletion strains, locus YJR066W, strain TOR1, stronger effect = lower value", "value": 0.832}, {"measurement": "normalized growth", "setting": "S. cerevisiae deletion strains, locus YJR075W, strain HOC1, stronger effect = lower value", "value": 0.994}, {"measurement": "normalized growth", "setting": "S. cerevisiae deletion strains, locus YKL068W, stronger effect = lower value", "value": 1.01}, {"measurement": "normalized growth", "setting": "S. cerevisiae deletion strains, locus YKL085W, strain MDH1 (second series), stronger effect = lower value", "value": 1}, {"measurement": "normalized growth", "setting": "S. cerevisiae deletion strains, locus YKL085W, strain MDH1, stronger effect = lower value", "value": 1}, {"measurement": "normalized growth", "setting": "S. cerevisiae deletion strains, locus YKL160W, strain elf1, stronger effect = lower value", "value": 0.934}, {"measurement": "normalized growth", "setting": "S. cerevisiae deletion strains, locus YKL190W, strain CNB1, stronger effect = lower value", "value": 1.01}, {"measurement": "normalized growth", "setting": "S. cerevisiae deletion strains, locus YKR001C, strain vps1, stronger effect = lower value", "value": 1.03}, {"measurement": "normalized growth", "setting": "S. cerevisiae deletion strains, locus YKR026C, strain gcn3, stronger effect = lower value", "value": 0.992}, {"measurement": "normalized growth", "setting": "S. cerevisiae deletion strains, locus YKR091W, strain srl3, stronger effect = lower value", "value": 1}, {"measurement": "normalized growth", "setting": "S. cerevisiae deletion strains, locus YLL001W, strain dnm1, stronger effect = lower value", "value": "0.81 (active)"}, {"measurement": "normalized growth", "setting": "S. cerevisiae deletion strains, locus YLL026W, stronger effect = lower value", "value": 0.984}, {"measurement": "normalized growth", "setting": "S. cerevisiae deletion strains, locus YLL041C, strain sdh2, stronger effect = lower value", "value": 0.991}, {"measurement": "normalized growth", "setting": "S. cerevisiae deletion strains, locus YLR027C, strain aat2, stronger effect = lower value", "value": "0.918 (active)"}, {"measurement": "normalized growth", "setting": "S. cerevisiae deletion strains, locus YLR039C, strain RIC1, stronger effect = lower value", "value": 1.06}, {"measurement": "normalized growth", "setting": "S. cerevisiae deletion strains, locus YLR058C, strain SHM2, stronger effect = lower value", "value": 1.02}, {"measurement": "normalized growth", "setting": "S. cerevisiae deletion strains, locus YLR102C, strain apc9, stronger effect = lower value", "value": 1.03}, {"measurement": "normalized growth", "setting": "S. cerevisiae deletion strains, locus YLR113W, strain HOG1, stronger effect = lower value", "value": "0.75 (active)"}, {"measurement": "normalized growth", "setting": "S. cerevisiae deletion strains, locus YLR221C, strain rsa3, stronger effect = lower value", "value": "0.865 (active)"}, {"measurement": "normalized growth", "setting": "S. cerevisiae deletion strains, locus YLR258W, strain gsy2, stronger effect = lower value", "value": 0.919}, {"measurement": "normalized growth", "setting": "S. cerevisiae deletion strains, locus YLR262C, strain YPT6 (second series), stronger effect = lower value", "value": 0.911}, {"measurement": "normalized growth", "setting": "S. cerevisiae deletion strains, locus YLR262C, strain YPT6, stronger effect = lower value", "value": 1.06}, {"measurement": "normalized growth", "setting": "S. cerevisiae deletion strains, locus YLR268W, strain sec22, stronger effect = lower value", "value": 1}, {"measurement": "normalized growth", "setting": "S. cerevisiae deletion strains, locus YLR320W, strain mms22, stronger effect = lower value", "value": 0.929}, {"measurement": "normalized growth", "setting": "S. cerevisiae deletion strains, locus YLR330W, strain CHS5, stronger effect = lower value", "value": 1.01}, {"measurement": "normalized growth", "setting": "S. cerevisiae deletion strains, locus YLR342W, strain FKS1 (second series), stronger effect = lower value", "value": 0.996}, {"measurement": "normalized growth", "setting": "S. cerevisiae deletion strains, locus YLR342W, strain FKS1, stronger effect = lower value", "value": 0.952}, {"measurement": "normalized growth", "setting": "S. cerevisiae deletion strains, locus YLR357W, strain rsc2, stronger effect = lower value", "value": 0.948}, {"measurement": "normalized growth", "setting": "S. cerevisiae deletion strains, locus YLR370C, strain arc18, stronger effect = lower value", "value": 0.992}, {"measurement": "normalized growth", "setting": "S. cerevisiae deletion strains, locus YLR371W, strain rom2, stronger effect = lower value", "value": 1.04}, {"measurement": "normalized growth", "setting": "S. cerevisiae deletion strains, locus YLR384C, strain iki3, stronger effect = lower value", "value": 0.992}, {"measurement": "normalized growth", "setting": "S. cerevisiae deletion strains, locus YLR418C, strain cdc73, stronger effect = lower value", "value": 1.01}, {"measurement": "normalized growth", "setting": "S. cerevisiae deletion strains, locus YML016C, strain PPZ1, stronger effect = lower value", "value": 1.01}, {"measurement": "normalized growth", "setting": "S. cerevisiae deletion strains, locus YML032C, strain rad52, stronger effect = lower value", "value": 1.02}, {"measurement": "normalized growth", "setting": "S. cerevisiae deletion strains, locus YML120C, strain ndi1, stronger effect = lower value", "value": "0.895 (active)"}, {"measurement": "normalized growth", "setting": "S. cerevisiae deletion strains, locus YML124C, strain tub3, stronger effect = lower value", "value": 1.02}, {"measurement": "normalized growth", "setting": "S. cerevisiae deletion strains, locus YMR058W, strain fet3, stronger effect = lower value", "value": "0.828 (active)"}, {"measurement": "normalized growth", "setting": "S. cerevisiae deletion strains, locus YMR078C, strain ctf18, stronger effect = lower value", "value": 1.03}, {"measurement": "normalized growth", "setting": "S. cerevisiae deletion strains, locus YMR125W, strain sto1, stronger effect = lower value", "value": 0.957}, {"measurement": "normalized growth", "setting": "S. cerevisiae deletion strains, locus YMR129W, stronger effect = lower value", "value": 0.982}, {"measurement": "normalized growth", "setting": "S. cerevisiae deletion strains, locus YMR205C, strain PFK2, stronger effect = lower value", "value": 0.96}, {"measurement": "normalized growth", "setting": "S. cerevisiae deletion strains, locus YMR223W, strain ubp8, stronger effect = lower value", "value": 1.02}, {"measurement": "normalized growth", "setting": "S. cerevisiae deletion strains, locus YMR231W, strain pep5, stronger effect = lower value", "value": 0.993}, {"measurement": "normalized growth", "setting": "S. cerevisiae deletion strains, locus YMR263W, strain SAP30, stronger effect = lower value", "value": 1}, {"measurement": "normalized growth", "setting": "S. cerevisiae deletion strains, locus YMR307W, strain GAS1, stronger effect = lower value", "value": 1}, {"measurement": "normalized growth", "setting": "S. cerevisiae deletion strains, locus YNL067W, strain RPL9B, stronger effect = lower value", "value": 1}, {"measurement": "normalized growth", "setting": "S. cerevisiae deletion strains, locus YNL071W, strain lat1, stronger effect = lower value", "value": 0.949}, {"measurement": "normalized growth", "setting": "S. cerevisiae deletion strains, locus YNL128W, strain TEP1, stronger effect = lower value", "value": 1.02}, {"measurement": "normalized growth", "setting": "S. cerevisiae deletion strains, locus YNL153C, strain GIM3, stronger effect = lower value", "value": 1}, {"measurement": "normalized growth", "setting": "S. cerevisiae deletion strains, locus YNL183C, strain NPR1, stronger effect = lower value", "value": 0.839}, {"measurement": "normalized growth", "setting": "S. cerevisiae deletion strains, locus YNL209W, strain ssb2, stronger effect = lower value", "value": 0.937}, {"measurement": "normalized growth", "setting": "S. cerevisiae deletion strains, locus YNL233W, strain BNI4, stronger effect = lower value", "value": 0.971}, {"measurement": "normalized growth", "setting": "S. cerevisiae deletion strains, locus YNL248C, strain rpa49, stronger effect = lower value", "value": 0.962}, {"measurement": "normalized growth", "setting": "S. cerevisiae deletion strains, locus YNL250W, strain rad50, stronger effect = lower value", "value": 1.04}, {"measurement": "normalized growth", "setting": "S. cerevisiae deletion strains, locus YNL271C, strain bni1, stronger effect = lower value", "value": 1.03}, {"measurement": "normalized growth", "setting": "S. cerevisiae deletion strains, locus YNL298W, strain CLA4, stronger effect = lower value", "value": 1.05}, {"measurement": "normalized growth", "setting": "S. cerevisiae deletion strains, locus YNL307C, strain MCK1, stronger effect = lower value", "value": 1.02}, {"measurement": "normalized growth", "setting": "S. cerevisiae deletion strains, locus YNL322C, strain KRE1 (second series), stronger effect = lower value", "value": 0.998}, {"measurement": "normalized growth", "setting": "S. cerevisiae deletion strains, locus YNL322C, strain KRE1, stronger effect = lower value", "value": 1.01}, {"measurement": "normalized growth", "setting": "S. cerevisiae deletion strains, locus YNR049C, strain mso1, stronger effect = lower value", "value": 0.982}, {"measurement": "normalized growth", "setting": "S. cerevisiae deletion strains, locus YNR052C, strain pop2, stronger effect = lower value", "value": 1.03}, {"measurement": "normalized growth", "setting": "S. cerevisiae deletion strains, locus YOL006C, strain TOP1, stronger effect = lower value", "value": 1.05}, {"measurement": "normalized growth", "setting": "S. cerevisiae deletion strains, locus YOL012C, strain htz1", "value": 0.966}, {"measurement": "normalized growth", "setting": "S. cerevisiae deletion strains, locus YOL147C, strain pex11, stronger effect = lower value", "value": 1.03}, {"measurement": "normalized growth", "setting": "S. cerevisiae deletion strains, locus YOR001W, strain rrp6, stronger effect = lower value", "value": "0.857 (active)"}, {"measurement": "normalized growth", "setting": "S. cerevisiae deletion strains, locus YOR061W, strain CKA2, stronger effect = lower value", "value": 1.01}, {"measurement": "normalized growth", "setting": "S. cerevisiae deletion strains, locus YOR069W, strain VPS5, stronger effect = lower value", "value": 1.01}, {"measurement": "normalized growth", "setting": "S. cerevisiae deletion strains, locus YOR070C, strain gyp1, stronger effect = lower value", "value": 0.954}, {"measurement": "normalized growth", "setting": "S. cerevisiae deletion strains, locus YOR080W, strain dia2, stronger effect = lower value", "value": 0.925}, {"measurement": "normalized growth", "setting": "S. cerevisiae deletion strains, locus YOR083W, strain WHI5, stronger effect = lower value", "value": 0.925}, {"measurement": "normalized growth", "setting": "S. cerevisiae deletion strains, locus YOR106W, strain vam3, stronger effect = lower value", "value": 0.899}, {"measurement": "normalized growth", "setting": "S. cerevisiae deletion strains, locus YOR136W, strain idh2, stronger effect = lower value", "value": 1.03}, {"measurement": "normalized growth", "setting": "S. cerevisiae deletion strains, locus YOR144C, strain elg1, stronger effect = lower value", "value": 1.02}, {"measurement": "normalized growth", "setting": "S. cerevisiae deletion strains, locus YOR184W, strain ser1, stronger effect = lower value", "value": 1.05}, {"measurement": "normalized growth", "setting": "S. cerevisiae deletion strains, locus YOR231W, strain MKK1, stronger effect = lower value", "value": "0.816 (active)"}, {"measurement": "normalized growth", "setting": "S. cerevisiae deletion strains, locus YOR265W, strain rbl2, stronger effect = lower value", "value": 0.968}, {"measurement": "normalized growth", "setting": "S. cerevisiae deletion strains, locus YOR270C, strain vph1, stronger effect = lower value", "value": "0.729 (active)"}, {"measurement": "normalized growth", "setting": "S. cerevisiae deletion strains, locus YOR290C, strain snf2, stronger effect = lower value", "value": 0.916}, {"measurement": "normalized growth", "setting": "S. cerevisiae deletion strains, locus YOR316C, strain cot1, stronger effect = lower value", "value": 1.02}, {"measurement": "normalized growth", "setting": "S. cerevisiae deletion strains, locus YPL051W, strain arl3, stronger effect = lower value", "value": "0.877 (active)"}, {"measurement": "normalized growth", "setting": "S. cerevisiae deletion strains, locus YPL055C, strain LGE1, stronger effect = lower value", "value": 0.993}, {"measurement": "normalized growth", "setting": "S. cerevisiae deletion strains, locus YPL078C, strain atp4, stronger effect = lower value", "value": 0.918}, {"measurement": "normalized growth", "setting": "S. cerevisiae deletion strains, locus YPL106C, strain sse1, stronger effect = lower value", "value": 0.915}, {"measurement": "normalized growth", "setting": "S. cerevisiae deletion strains, locus YPL240C, strain hsp82, stronger effect = lower value", "value": 0.974}, {"measurement": "normalized growth", "setting": "S. cerevisiae deletion strains, locus YPL241C, strain CIN2, stronger effect = lower value", "value": 1.01}, {"measurement": "normalized growth", "setting": "S. cerevisiae deletion strains, locus YPL256C, strain CLN2, stronger effect = lower value", "value": "0.808 (active)"}, {"measurement": "normalized growth", "setting": "S. cerevisiae deletion strains, locus YPR119W, strain clb2, stronger effect = lower value", "value": 1.02}, {"measurement": "normalized growth", "setting": "S. cerevisiae deletion strains, locus YPR141C, strain kar3, stronger effect = lower value", "value": 1.03}, {"measurement": "normalized growth", "setting": "S. cerevisiae deletion strains, locus YPR163C, strain tif3, stronger effect = lower value", "value": 1.02}, {"measurement": "normalized growth", "setting": "S. cerevisiae deletion strains, locus YPR167C, strain met16, stronger effect = lower value", "value": 1.03}, {"measurement": "normalized growth", "setting": "S. cerevisiae deletion strains, strain wtn01, stronger effect = lower value", "value": 1.02}, {"measurement": "normalized growth", "setting": "S. cerevisiae strains, strain wild type, stronger effect = lower value", "value": 1}]}]}
